# Laboratory results: PubChem BioAssay AID1835 (Johns Hopkins Ion Channel Center, 2009)
# About 750 (31%) of roughly 2,400 compounds were called active. This is one part of the list. Unmarked numbers belong to inactive results.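 Rule for the calls: active = median signal gain over dofetilide-blocked control wells reaching their mean plus 3 SD, so readout 1 at least 0; inactive = the rest.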
# Target: Voltage-gated inwardly rectifying potassium channel KCNH2 (Homo sapiens) (UniProt Q12809)
# Experiment: modulators restoring hERG flux under dofetilide – cell-based, thallium flux, duplicate retest, dofetilide IC70, confirmation (AID 1835)
# Details: hERG cell line, FluxOR thallium flux, dofetilide-blocked; at 10 µM; active compounds read high
# Chain of Voltage-gated inwardly rectifying potassium channel KCNH2 (Homo sapiens) (Q12809 whole entry, looked up): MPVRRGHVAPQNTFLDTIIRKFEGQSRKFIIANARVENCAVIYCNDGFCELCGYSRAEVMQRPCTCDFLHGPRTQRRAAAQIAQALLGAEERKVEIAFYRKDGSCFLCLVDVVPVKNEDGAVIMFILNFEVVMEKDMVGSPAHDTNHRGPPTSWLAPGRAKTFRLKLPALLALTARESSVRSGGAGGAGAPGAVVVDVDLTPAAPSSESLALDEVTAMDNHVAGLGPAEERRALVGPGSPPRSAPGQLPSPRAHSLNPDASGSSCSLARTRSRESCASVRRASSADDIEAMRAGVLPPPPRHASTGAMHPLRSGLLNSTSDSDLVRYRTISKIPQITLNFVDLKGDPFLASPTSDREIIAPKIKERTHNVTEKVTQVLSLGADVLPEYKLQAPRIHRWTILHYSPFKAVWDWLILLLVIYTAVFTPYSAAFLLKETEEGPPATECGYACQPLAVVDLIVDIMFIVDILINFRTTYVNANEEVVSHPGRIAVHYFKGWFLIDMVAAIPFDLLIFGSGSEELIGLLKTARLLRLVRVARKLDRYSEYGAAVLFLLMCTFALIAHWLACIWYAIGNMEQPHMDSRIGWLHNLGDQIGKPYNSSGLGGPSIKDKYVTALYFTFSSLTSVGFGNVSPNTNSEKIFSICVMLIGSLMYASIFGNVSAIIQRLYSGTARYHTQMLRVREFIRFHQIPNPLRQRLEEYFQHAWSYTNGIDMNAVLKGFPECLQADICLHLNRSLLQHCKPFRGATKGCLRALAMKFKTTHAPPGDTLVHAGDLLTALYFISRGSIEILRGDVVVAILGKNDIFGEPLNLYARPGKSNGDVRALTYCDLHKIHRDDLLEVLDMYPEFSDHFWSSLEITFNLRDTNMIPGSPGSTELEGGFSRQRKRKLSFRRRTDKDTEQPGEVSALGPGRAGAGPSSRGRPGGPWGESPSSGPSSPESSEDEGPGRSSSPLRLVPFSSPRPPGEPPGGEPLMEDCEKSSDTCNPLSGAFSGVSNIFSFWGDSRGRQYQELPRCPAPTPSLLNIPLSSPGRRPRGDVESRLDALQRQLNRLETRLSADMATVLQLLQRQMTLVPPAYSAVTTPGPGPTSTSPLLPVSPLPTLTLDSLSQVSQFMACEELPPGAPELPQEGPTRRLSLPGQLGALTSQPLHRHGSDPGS
row,SMILES,"activity increase over dofetilide control, less the hit threshold"
1,Cc1ccc(C(=O)N2CCN(c3ccccc3)CC2)cc1S(=O)(=O)N1CCCC1,19% (active)
2,CCOc1ccc(CC(C(N)=O)C(N)=O)cc1,-12%
3,Cn1c(=O)c(-c2cc(=O)[nH][nH]2)c(O)c2ccccc21,2% (active)
4,COCCNC(=O)C(c1ccncc1)N(C(=O)Cn1nnc2ccccc21)c1ccc(OC)cc1 (stereo not given),-9%
5,O=C(O)c1c2c(nc3ccccc13)/C(=C/c1cccc([N+](=O)[O-])c1)CCC2,-18%
6,CN(Cc1ccccc1)C(=O)CCc1ccccc1,12% (active)
7,CN(c1cccc(NS(=O)(=O)c2cccc([N+](=O)[O-])c2)c1)S(C)(=O)=O,-19%
8,Cc1[nH]cnc1CSCCN,-2%
9,COC(=O)c1ccc(-n2c(C)nc(=O)c(-c3ccccc3)c2C)cc1,-13%
10,Oc1ccc(Cl)cc1C1=NNC(c2cccs2)C1 (stereo not given),10% (active)
11,COc1ccc(-c2oc3ccccc3c(=O)c2OC(C)=O)cc1,7% (active)
12,COc1cc(Br)cc(/C=N/NC(=O)Cc2ccccc2)c1O,-9%
13,Cc1cccc(OCC(=O)NC2CCCc3ccccc32)c1C (stereo not given),-11%
14,C/C(=N/NC(=S)Nc1cccc(C)c1)c1cccc([N+](=O)[O-])c1,-1%
15,CN1C(=O)C2(OCC(C)([N+](=O)[O-])CO2)c2ccccc21 (stereo not given),-7%
16,S=c1[nH]c2ccc(Cl)cc2s1,91% (active)
17,CCC1(C)Cc2c(sc3nc(SC)[nH]c(=S)c23)CO1 (stereo not given),87% (active)
18,Cc1cc([N+](=O)[O-])nn1CC(=O)Nc1ccc(Cl)cn1,-12%
19,CCC1=NN(C(=O)c2ccc(Cl)cc2)C(O)(c2ccccc2)C1 (stereo not given),-24%
20,COc1cc(OC)cc(C(=O)NC(=S)N2CCCCCC2)c1,-12%
21,Cc1ccc(C(=O)O)cc1-c1ccc(/C=C2\SC(=O)N(CC(=O)Nc3ccccc3)C2=O)o1,87% (active)
22,S=C(N/N=C/c1cccc2ccccc12)Nc1cccc(Cl)c1,-8%
23,Cc1ccc(C(=O)NC(=S)N(C)C2CCCCC2)cc1,27% (active)
24,O=c1cc(-c2ccccc2)nc2c(-c3ccccc3)c(C(F)(F)F)[nH]n12,56% (active)

row,SMILES,"activity increase over dofetilide control, less the hit threshold"
1,Cc1ccc(-c2nc(CS(=O)(=O)CC(=O)NCCN3CCOCC3)c(C)o2)cc1,-13%
2,Cc1ccc(-c2onc3ccc(Cl)cc23)cc1,0%
3,Oc1c(N=NC(=S)Nc2ccccc2F)c2ccccc2n1Cc1ccc(F)cc1,32% (active)
4,CCC(=O)N1CCCc2ccccc21,-8%
5,O=C(Cn1nnc(-c2cccc(C(F)(F)F)c2)n1)N1CCCCCC1,-8%
6,COc1ccccc1N=Nc1ccc(O)c2ncccc12,2% (active)
7,Cc1cc(S(=O)(=O)Nc2ccc(C(=O)N3CCN(C(=O)c4ccco4)CC3)cc2)ccc1F,-13%
8,CC(C)OC(=O)N(C)c1ccc(C(O)(C(F)(F)F)C(F)(F)F)cc1,-8%
9,O=C(Nc1c[nH]c(=O)[nH]c1=O)c1ccc2c(c1)C(=O)N(c1cccc([N+](=O)[O-])c1)C2=O,-10%
10,CN1CCN(S(=O)(=O)c2cccc(S(=O)(=O)c3ccc(Cl)cc3)c2)CC1,-10%
11,O=c1c2cc(Cl)ccc2nc(-c2ccc([N+](=O)[O-])cc2)n1O,16% (active)
12,CC(Oc1ccc(Br)cc1Br)C(=O)Nc1cccnc1 (stereo not given),9% (active)
13,Cc1cc(=O)oc2cc(OCC(=O)OCC(=O)NC(C)C)ccc12,-22%
14,Cc1cc(NC(=O)CSc2ccc3nnc(-c4cccs4)n3n2)no1,-17%
15,N#Cc1cccc(N=c2ssnc2Cl)c1,-32%
16,CSc1ccc(C2NN=C(c3ccccc3)S2)cc1 (stereo not given),-11%
17,O=C(CCC(=O)N1CCN(S(=O)(=O)c2ccccc2)CC1)c1cccs1,-14%
18,O=C(Nc1nc(=O)c2ccccc2s1)c1ccc(Cl)cc1,46% (active)
19,O=C(NC(=S)N1CCc2ccccc21)c1ccccc1,43% (active)
20,CC1CCc2sc(-c3n[nH]c(=S)o3)cc2C1 (stereo not given),9% (active)
21,COC(=O)c1ccc(Oc2ccc(S(=O)(=O)N3CCCCC3)cc2N)cc1,-12%
22,Cc1c(OC(C)C(=O)NCCN2CCOCC2)ccc2c3c(c(=O)oc12)CCC3 (stereo not given),3% (active)
23,O=C(O)CN1C(=O)c2ccc(Oc3ccc4c(c3)C(=O)N(CC(=O)O)C4=O)cc2C1=O,-10%
24,CCN(CC)CCCN1C(=O)c2oc3ccccc3c(=O)c2C1c1cccs1 (stereo not given),28% (active)

row,SMILES,"activity increase over dofetilide control, less the hit threshold"
1,O=C(NC(=S)NNC(=O)[C@H]1C[C@@H]1c1ccccc1)c1cccc(F)c1,-14%
2,C=CCc1cc(Cl)ccc1OCCOCCN(C)C,-19%
3,Cc1ccccc1Cc1c(C)nc2c(C(=O)NCc3ccc4c(c3)OCO4)cnn2c1C,-11%
4,CSc1nc(C)c(Cc2ccccc2)c(=O)[nH]1,-20%
5,Cc1ccc(NC(=S)NC(=O)c2ccc(Br)o2)c(C)c1,0%
6,CCOC(=O)C1CCCN(C(=S)NC(=O)/C=C/c2ccc(F)cc2)C1 (stereo not given),-6%
7,CCc1ccc(C(C)NC(=O)c2ccc(F)cc2)cc1 (stereo not given),4% (active)
8,CN1C(=O)/C(=N/OC(=O)c2ccccc2)c2ccccc21,3% (active)
9,CCOC(=O)c1nnn(CC(=O)Nc2cccc(F)c2)c1C(=O)OCC,-1%
10,S=c1[nH]c2ccccc2n2cccc12,-4%
11,O=C(c1cncc(Br)c1)N1CCc2ccccc2C1,-15%
12,Cc1cc(SCC(=O)c2cccc([N+](=O)[O-])c2)nc(=O)[nH]1,-9%
13,CCCN1C(=O)/C(=C/c2ccc3c(c2)OCO3)NC1=S,-13%
14,CCOc1ccc2[nH]c(=O)c(CN(Cc3ccc(C)cc3)C(=O)N3CCCC3)cc2c1,-8%
15,O=C(Nc1cccnc1)c1ccc(COc2ccccc2Br)o1,-3%
16,COc1ccc(C(=O)O/N=C(\N)c2ccccn2)cc1[N+](=O)[O-],-11%
17,O=C(CCc1ccc(S(=O)(=O)N2CCCCC2)cc1)c1nnc(-c2ccccc2)o1,-14%
18,CCc1ccc(/C=c2\s/c(=C\C(=O)C(C)(C)C)[nH]c2=O)cc1,-6%
19,CC(=O)N1CCCc2cc(S(=O)(=O)NCc3ccc(C)cc3)ccc21,-1%
20,COc1ccc2nc(/N=C/c3c(C)[nH]n(-c4ccc(C)cc4C)c3=O)sc2c1,88% (active)
21,COc1cccc(C(=O)/C=C/Nc2ccc(S(=O)(=O)Nc3cnc4ccccc4n3)cc2)c1,-22%
22,O=C1NCC(=O)N2C(c3ccccc3)c3[nH]c4ccccc4c3C[C@@H]12 (stereo not given in full),-22%
23,Cc1ccc(CN2CCN(/N=C/c3ccc(O)c(O)c3)CC2)cc1,7% (active)
24,COc1ccc(CC(=O)Nc2ccccc2Oc2ccccc2)cc1,-13%

row,SMILES,"activity increase over dofetilide control, less the hit threshold"
1,COc1ccccc1CNC(=O)COC(=O)c1ccccn1,-13%
2,CCC(Cc1ccccc1)n1c(=S)[nH]c2ccccc2c1=O (stereo not given),4% (active)
3,Oc1c(N=NC(=S)Nc2ccccc2F)c2ccccc2n1Cc1ccccc1F,19% (active)
4,Cc1ccc(NC(=S)NC(=O)c2sc3ccccc3c2Cl)c(C(=O)O)c1,-1%
5,O=C(CCN1C(=O)/C(=C/c2cccs2)SC1=S)Nc1cccc(C(=O)O)c1,-13%
6,Cc1ccc(NC(=O)CN2C(=O)S/C(=C\c3cccn3-c3cccc(C(=O)O)c3)C2=O)c(C)c1,-4%
7,CC(C)(C)n1nnnc1C(c1cc2cc3c(cc2[nH]c1=O)OCCO3)N1CCSCC1 (stereo not given),-11%
8,Cc1ccc(-c2nc3c(Cl)cc(Cl)cc3c(=O)n2O)cc1,83% (active)
9,COCc1cc(C)nc(OCC(=O)N/N=C/c2ccc(-c3cc([N+](=O)[O-])ccc3Cl)o2)c1C#N,-7%
10,CCCCC(=O)Nc1cccc(C(=O)Nc2ccccc2C(=O)O)c1,-3%
11,O=C(N=Nc1c(O)[nH]c2ccc([N+](=O)[O-])cc12)c1cc(-c2ccccc2Cl)nc2ccccc12,97% (active)
12,O=C(c1ccc(Cl)c(S(=O)(=O)N2CCCC2)c1)N1CCN(c2ccccc2F)CC1,-1%
13,COc1ccccc1C1C(C(=O)c2ccc(C)o2)=C(O)C(=O)N1c1cc(C)on1 (stereo not given),-1%
14,CCCNC(=O)N(C)c1nncnc1C(=O)NC,-7%
15,O=C(CN1CCCCCC1)Nc1ccc(Oc2ccccc2)cc1,-10%
16,COc1ccc(OCC(=O)Nc2c3c(nn2-c2ccc(OC)cc2)CS(=O)(=O)C3)cc1,-18%
17,COc1ccc(-c2csc(NC(=S)NC(=O)c3cccs3)n2)cc1Br,6% (active)
18,C=CCNc1sc(C(=O)C(C)(C)C)c(N)c1C#N,-14%
19,NC(=O)C1CCN(C(=O)CCC(=O)c2ccc(F)cc2)CC1,-4%
20,O=C1CN(C(=O)COc2ccccc2F)c2ccccc2N1,-17%
21,CNC(=O)CSc1nnc(-c2ccco2)n1-c1ccc(C)cc1,-10%
22,O=C(O)CCCn1cc(NC(=O)COc2ccc(F)cc2)cn1,-17%
23,CCOc1ccccc1CNC(=O)CNC(=O)c1cccs1,-24%
